From PubChem BioAssay
SMN2 splice enh: SMN2 splice variant enhancement. Potency, µM (doses to about 46.1 µM), hits mostly activators. 210,000 compounds, 2.8% hits. HEK293 SMN2-luciferase splicing reporter, luminescence, 30-36 h; further: nearly all actives have a fitted effect of over 55% in size
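HEK293 cells carry an SMN2 […]–luciferase reporter in which exon 7 inclusion puts luciferase in frame. Cells were plated 10-12 h before compound addition, then incubated 30-36 h at 37C. ONE-Glo luminescence was read; sodium butyrate at 4.5 mM final served as control.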
NPC1 prom act: activates the NPC1 promoter. Huh7 NPC1 promoter luciferase reporter, 24 h. Potency, µM (doses to about 9.22 µM), most hits filed as activators. 320,000 compounds, 2.4% hits. AID 485313; further: nearly all actives have a fitted effect of over 60% in size
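Cells: Huh7 expressing luciferase under the NPC1 promoter, 1500/well. Seeded 2 h, compound added, incubated 24 h at 37 °C. Luciferase reagent, 10 min ambient, then luminescence.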
ELG1 repair inh: blocks ELG1-dependent DNA repair in HEK293T cells | HEK293T ELG1-luciferase reporter, luminescence, 16 h; DNA damage induced by 5-fluorouridine | Potency, µM (top dose mostly 46.1 µM), most hits filed as inhibitors | 330,000 compounds, 2.3% hits | AID 504467; further: nearly all actives have a fitted effect of over 55% in size
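Luminescence from the luciferase reporter, measured 30 min after ONE-Glo reagent at room temperature, was the read-out. Beforehand, 2,000 cells per well were exposed for 16 hr at 37 °C to 5-fluorouridine together with compound or vehicle.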
ELG1 genotox: inducers of genotoxicity in HEK293T ELG1-luciferase cells. HEK293T ELG1-luciferase reporter, luminescence, 16 h. 330,000 compounds, 1.3% hits. Potency, µM (top dose mostly 46 µM), usual class: activators; further: nearly all actives have a fitted effect of over 60% in size
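Screening used a luciferase reporter fused to human ELG1 in HEK293T cells. Luminescence was read on a CCD plate imager after 16 hr exposure and 30 min ONE-Glo incubation.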
FLuc modulator: firefly luciferase modulation, counter-screen for miR-21 project. Potency, µM (top dose mostly 57.5 µM), usual class: inhibitors. purified FLuc, Km substrates, luminescence inhibition. 360,000 compounds, 6.9% hits; further: nearly all actives have a fitted effect of over 55% in size
Target sequence (P08659 whole entry, looked up): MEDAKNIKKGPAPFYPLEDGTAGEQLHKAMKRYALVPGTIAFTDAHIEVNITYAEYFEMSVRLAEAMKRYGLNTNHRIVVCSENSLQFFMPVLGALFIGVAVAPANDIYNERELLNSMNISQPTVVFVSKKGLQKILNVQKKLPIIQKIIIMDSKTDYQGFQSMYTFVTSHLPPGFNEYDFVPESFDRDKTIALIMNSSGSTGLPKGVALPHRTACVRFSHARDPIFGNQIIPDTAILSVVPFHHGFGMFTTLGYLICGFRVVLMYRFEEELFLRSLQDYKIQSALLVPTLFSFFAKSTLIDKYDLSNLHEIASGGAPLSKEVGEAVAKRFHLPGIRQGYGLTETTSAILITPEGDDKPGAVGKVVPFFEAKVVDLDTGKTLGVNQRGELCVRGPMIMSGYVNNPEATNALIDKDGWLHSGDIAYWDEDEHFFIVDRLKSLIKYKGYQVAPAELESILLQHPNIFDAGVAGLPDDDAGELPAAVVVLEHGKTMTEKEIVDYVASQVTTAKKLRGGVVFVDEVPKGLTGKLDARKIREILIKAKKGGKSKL
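Purified P. pyralis luciferase (10nM final) with 10uM D-luciferin and 10uM ATP (Km levels) in 50mM Tris acetate pH 7.5, 10mM Mg acetate, 0.01% Tween-20, 0.05% BSA; qHTS 6-point titration, ~60 µM downward; luminescence read.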
Rab9 prom act: activates the Rab9 promoter; Potency, µM (doses to about 9.22 µM), most hits filed as activators; AID 485297; Huh7 Rab9 promoter-luciferase reporter, luminescence, 24 h; 320,000 compounds, 2.8% hits; further: nearly all actives have a fitted effect of over 60% in size
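Huh7 cells stably carrying Rab9 promoter–luciferase reporter, plated 1500 cells/well, compound added after 2 h and incubated 24 h at 37 °C; luciferase luminescence then read after 10 min with detection reagent.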
Numbers stand for hits; n = inactive; u = inconclusive; x = no result given. This is a sample that favours compounds with a hit; in the whole collection about 9.3% have one here. The call rests on the fitted dose curve; in most records, active means well fitted curve in the direction sought with a large enough effect; inconclusive means small, poorly fitted or top-dose-only effect, or another doubt; inactive means no such curve, though single readings can be large; an effect the other way counts as inactive or inconclusive.

SMILES | SMN2 splice enh | NPC1 prom act | ELG1 repair inh | ELG1 genotox | FLuc modulator | Rab9 prom act
COc1ccc(CCNC(=O)Cc2c(C)c3c(cc(C)c4c(C)c(C)oc43)oc2=O)cc1OC | n | x | x | x | n | x
CC(C)Oc1ccc(C(=O)OCC(=O)NC(=O)NC2CCCC2)cc1 | x | n | n | n | n | n
COc1ccc(NC(=O)N2CCc3ccccc32)cc1 | 3.16µM | 0.631µM | u | u | 1.69µM | 0.398µM
Cc1ccc(CNC(=O)CCC(=O)N2CCSc3ccccc32)cc1 | x | x | x | x | n | x
CCOC(=O)c1c(NC(=O)C2=C(C)NC(=S)NC2c2ccc(CC)cc2)sc(C)c1C (stereo unspecified) | n | n | 6.5µM | n | n | n
O=C(Cc1ccc(Cl)cc1)Nc1ccc2oc(-c3ccccc3)nc2c1 | n | x | x | x | n | x
O=C(COC(=O)COc1ccccc1Cc1ccccc1)Nc1cccnc1Cl | 5.62µM | n | n | n | n | n
COCCCNC(=O)c1ccccc1Oc1ccccc1 | n | n | n | n | n | n
O=C(Cc1ccccc1F)Nc1nc(-c2ccc(F)c(F)c2)cs1 | x | n | n | n | 13µM | u
COc1ccccc1-c1nnc2n(CCc3ccccc3)c(=O)c3ccccc3n12 | x | x | x | x | n | x
Cn1nnnc1SCC(=O)Nc1nc2c(F)c(F)c(F)cc2s1 | x | x | u | n | x | x
CCOc1ccc(N=NC2C(=O)N(C(N)=S)N=C2C)cc1 (stereo unspecified) | x | 2.8µM | u | 18µM | 3.8µM | 4µM
COC(=O)C1CCN(c2csc3ccc(C)cc3c2=O)CC1 | x | x | x | x | 6µM | x
COc1cc(Cl)c(CN2CCCC(CO)(Cc3ccccc3)C2)cc1OC (stereo unspecified) | x | n | n | n | n | n
CCc1nnc(NC(=O)CSc2nc(-c3ccc(F)cc3)cc(-c3ccccc3)c2C#N)s1 | x | n | n | n | u | n
Cn1c(/C=C/c2ccc(Br)cc2)nc2ccccc2c1=O | x | 3.5µM | u | u | u | u
COC(=O)c1ccccc1NC(=O)Nc1cccnc1 | n | n | n | n | 15µM | n
NC(=O)Cn1cc(C(=O)COc2ccccc2)c2ccccc21 | n | n | n | n | u | n
FC(F)(F)c1ccccc1/C=N/N1CCN(Cc2ccccc2)CC1 | n | n | u | n | 19µM | n
CN(C)c1ccc(NC(=O)Cn2c(SCc3ccccc3F)nc3cccnc32)cc1 | x | x | x | x | n | x
N#C/C(=C\c1cccnc1)c1nc2c(s1)CCCC2 | 12.6µM | 3.55µM | u | 16.4µM | 12µM | 3.98µM
COc1cc2c(cc1OC)CN(C(=O)CSc1nc(C)cc(C)c1C#N)CC2 | n | n | 2.6µM | n | n | n
O=C1CCC(=O)N1c1ccccc1-c1ccccc1 | n | n | n | n | n | n
COc1cccc(C(=O)Nc2ccc(C(=O)c3ccncc3)cc2)c1 | x | n | u | n | u | n
CCn1c(SCC(=O)O)nnc1-c1ccccc1OC | x | 4.47µM | u | 23.1µM | 13.5µM | 3.16µM
SMILES | SMN2 splice enh | NPC1 prom act | ELG1 repair inh | ELG1 genotox | FLuc modulator | Rab9 prom act
O=C(Nc1ccc(-c2nc3cccnc3s2)cc1)c1ccc(Br)o1 | 3.2µM | 2.8µM | u | 2.9µM | u | 4µM
CCn1ncc2c(OCc3ccc(C#N)cc3)cc(C)nc21 | n | n | 26µM | n | n | n
COc1ccc(O)c(-c2nc(N)nc(N)n2)c1 | x | 4µM | n | n | u | n
Cc1nc2c(cnn2-c2ccccc2Cl)c(=O)n1-c1ccc(N2CCC(C)CC2)cc1 | n | n | 16µM | n | n | n
CC(C)N(Cc1ccccc1)C(=S)NCCN1CCOCC1 | n | n | n | n | n | n
COC(=O)C1C(=O)C2=C(CC1C)NC(=O)CC2c1cccc(C)c1 (stereo unspecified) | n | n | n | n | n | n
CCc1ccccc1NC(=O)NC1CCCCC1 | n | n | u | n | n | n
CSc1nnc2c3ccccc3n(Cc3ccccc3)c2n1 | n | n | n | n | n | n
COc1ccc(/C=N/n2c(=O)[nH]c3c([nH]c4ccc(Cl)cc43)c2=O)cc1CN1CCCCC1 | x | n | n | n | n | n
CC(=O)OC1OCCOC1NC(=S)Nc1cccc(C(F)(F)F)c1 (stereo unspecified) | n | n | n | n | n | n
COc1ccccc1NC(=O)c1ccccc1NC(=O)c1ccccc1 | n | x | x | x | 15.1µM | x
